# Compounds without any hit were thinned out: in the full panel of roughly 83,000, 20% have a hit.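 48-hour exposure, single concentration, 96-well plates; percent growth endpoint where 0 means no net growth. Active: below 10.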 Values without a mark were called inactive.
# Test system: MDA-MB-468 breast
# Test: NCI-60 one-dose screen, 48 h (100 = growth as untreated, 0 = no growth, -100 = all killed)
# Conditions: 10 µM unless noted
row,SMILES,growth [%]
1,C=C(C)c1ccc(/C=N/NC(N)=S)cc1,70.6
2,CC1(C)CC[C@]2(c3nnc(-c4ccncc4)o3)CC[C@H]3C(=CC[C@H]4[C@@]3(C)CC[C@H]3C(C)(C)C(=O)CC[C@]43C)[C@@H]2C1,62.2
3,Cc1cc(C(NC(=O)CCCCCNc2cccc3c2C(=O)N(C2CCC(=O)NC2=O)C3=O)c2ccc3c(c2)OC(F)(F)O3)c(O)c2ncccc12 (stereo not drawn),69
